PG9 binder: small molecules binding HIV-1 gp120 antibody PG9. TR-FRET gp120-PG9 antibody binding. inhibition, % at 6.7 µM. 0.43% of 360,000 active. AID 624416; in the data active = inhibition above about 8.5%
ABCB6 inh MLPCN: human ABCB6 transporter inhibition | Q9NP58 | K562-ABCB6 porphyrin accumulation, flow cytometry, 1 h; active compounds read low | fluorescence ratio to DMSO, % at 10 µM | 0.19% of 360,000 active | AID 602162;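 active = fluorescence ratio to DMSO below 75%, the collection mean minus 3 SD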;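 note: signal is porphyrin accumulated inside mitochondria; 100% equals median channel fluorescence of DMSO control wells; lower ratio means ABCB6 inhibition with less porphyrin fluorescence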
Target sequence (Q9NP58 whole entry, looked up): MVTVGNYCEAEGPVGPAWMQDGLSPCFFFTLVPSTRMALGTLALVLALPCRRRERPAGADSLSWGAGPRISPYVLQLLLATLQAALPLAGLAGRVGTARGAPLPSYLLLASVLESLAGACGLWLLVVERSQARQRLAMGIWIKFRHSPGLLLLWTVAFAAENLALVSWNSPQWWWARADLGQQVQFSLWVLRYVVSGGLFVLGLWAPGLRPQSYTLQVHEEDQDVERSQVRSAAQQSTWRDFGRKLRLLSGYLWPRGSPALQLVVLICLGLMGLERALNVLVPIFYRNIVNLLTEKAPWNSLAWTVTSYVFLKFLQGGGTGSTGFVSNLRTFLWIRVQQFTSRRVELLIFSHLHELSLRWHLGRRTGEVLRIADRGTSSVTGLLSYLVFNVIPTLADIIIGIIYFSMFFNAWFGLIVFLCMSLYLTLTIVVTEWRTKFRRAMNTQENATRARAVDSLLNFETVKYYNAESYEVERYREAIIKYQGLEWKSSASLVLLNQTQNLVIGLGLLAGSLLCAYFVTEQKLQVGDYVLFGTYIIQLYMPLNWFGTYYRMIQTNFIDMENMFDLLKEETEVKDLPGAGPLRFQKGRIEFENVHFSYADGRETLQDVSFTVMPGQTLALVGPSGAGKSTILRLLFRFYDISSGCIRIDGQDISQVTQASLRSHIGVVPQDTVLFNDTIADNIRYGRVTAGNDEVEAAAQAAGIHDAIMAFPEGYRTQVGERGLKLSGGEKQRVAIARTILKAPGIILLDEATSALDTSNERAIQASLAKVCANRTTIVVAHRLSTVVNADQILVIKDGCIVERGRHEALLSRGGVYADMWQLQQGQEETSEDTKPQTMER
rCAG binder: molecules binding r(CAG) RNA repeats; r(CAG) RNA repeat, TO-PRO-1 dye displacement fluorescence; inhibition, % at 3 µM; 1.3% of 370,000 active; AID 651821;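 active = inhibition above the plate cutoff, the mean of all test compounds on that plate plus 3 SD, cut at about 35% in these data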;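 note: 0% = DMSO alone and 100% = 100 µM mitoxantrone as full dye displacement; higher means more dye released from RNA so lower well fluorescence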
Exocytosis inh: blocks lytic granule exocytosis | TALL-104 LAMP-1 surface exposure, flow cytometry; cells stimulated with thapsigargin and PMA | inhibition, % at 10 µM | 0.66% of 360,000 active;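 active = inhibition above about 55%, limit read from the data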
PG9 binder conf: confirmation of small molecules binding HIV-1 gp120 antibody PG9; inhibition, % at 6.7 µM; shares compounds with PG9 binder; AID 651571; 90% of 1,500 active; TR-FRET PG9 antibody binding, biochemical; in the data active = inhibition above about 9%
PGV04 counter: binds control antibody PGV04 in PG9 binder counter-screen. AID 651604. TR-FRET PGV04 antibody-gp120 binding, biochemical. shares compounds with PG9 binder. 95% of 1,500 active. inhibition, % at 6.7 µM; in the data active = inhibition above about 9.5%
PG9 binder DR: PG9 antibody binding, dose response | IC50, µM | 95 tested, under 10 active | shares compounds with PG9 binder | TR-FRET PG9 antibody-gp120 binding inhibition | AID 651848; in the data active = IC50 below about 10 µM
PGV04 DR counter: PGV04 binding, dose response counter-screen; shares compounds with PG9 binder; TR-FRET binding to control antibody PGV04; IC50, µM; 20% of 95 active; AID 651937
PG126 DR counter: binds control antibody PG126 in PG9 counter-screen; AID 651939; shares compounds with PG9 binder; TR-FRET binding to antibody PG126, counterscreen; 20% of 95 active; IC50, µM
* hit, by the source's call; i = inactive; / = not tested or not shown. Hits are enriched below; roughly 2.5% of the tested compounds scored in any of these assays. Cut-off read from the data, not from the text of the source, unless noted: active = IC50 below about 9 µM; inactive = the rest.

SMILES	PG9 binder	ABCB6 inh MLPCN	rCAG binder	Exocytosis inh	PG9 binder conf	PGV04 counter	others
CC1(NC(=O)/C=C/c2nc3ccccc3s2)CCS(=O)(=O)C1 (configuration not stated)	-2	101	21	-2	/	/
Cn1c(=O)c2ncn(CC(=O)Nc3nc(-c4ccc(Cl)cc4)cs3)c2n(C)c1=O	-1	93	-2	-4	/	/
CCc1cc2cc(C(=O)Nc3ccc(C)cc3)sc2s1	31*	92	5	-4	29*	36*
O=C(Nc1cccc(Cl)c1Cl)C1CCN(c2ncccn2)CC1	9.2*	85	2	4	13*	14*
CCC(C)n1c(SCC(=O)NC2CCS(=O)(=O)C2)nc2ccccc2c1=O (configuration not stated)	-3	98	-3	3	/	/
O=C(CCn1c(=O)c2ccccc2n(Cc2ccccc2)c1=O)NCc1ccc2c(c1)OCO2	13*	104	-2	-1	24*	42*
CCCCn1c(SCC(=O)c2ccc(OCC)cc2)nc2cc(S(N)(=O)=O)ccc21	19*	97	9	-4	22*	35*
C=CCSc1nc(-c2ccccc2)c(C#N)c(=O)[nH]1	8	94	13	0	/	/
N#Cc1c(N)c(C#N)c(-c2ccc3c(c2)OCO3)c2c1CCCC2	11*	85	4	0	10*	23*
CC(=O)c1sc(NC(=O)COc2ccc(Br)cc2)nc1C	18*	94	4	9	21*	60*
CCOc1ccc(C(CC(=O)O)NC(=O)C2c3ccccc3Oc3ccccc32)cc1 (configuration not stated)	-1	100	15	2	/	/
O=C(CCCn1c(=S)[nH]c2cc3c(cc2c1=O)OCO3)NCc1ccccc1Cl	19*	93	4	-1	21*	21*	PG9 binder DR=>67;PGV04 DR counter=i;PG126 DR counter=i
Cc1ccc(NC(=O)CSc2nc3sc(C)cc3c(=O)n2C)cc1	17*	101	2	8	16*	26*
CC(=O)c1sc(NC(=O)C(C)C)nc1C	48*	92	3	2	46*	64*
Cc1cc(=O)oc(C)c1C(=O)NNC(=O)C1(C)CC1Br (configuration not stated)	-3	99	1	1	/	/
COC(=O)c1ccc(C2C(C(=O)c3cc4ccccc4o3)=C(O)C(=O)N2CCCN(C)C)cc1 (configuration not stated)	19*	102	2	3	20*	29*
COc1ccc(-c2nn(C)c3sc(C(=O)NCc4ccco4)cc23)cc1OC	10*	94	4	4	13*	18*
COc1cccc(CNC(=O)CCCn2c(=S)[nH]c3cc4c(cc3c2=O)OCO4)c1	28*	107	0	-2	15*	23*
COC(=O)c1nn(-c2ccc(C)cc2)c2nnc(Cc3ccccc3)c(=O)n12	23*	95	-4	0	19*	28*
Cc1ccc2cc(C#N)c(NCc3ccccc3)nc2c1	35*	97	1	-1	30*	55*
O=C(CCCn1c(SCC(=O)NCC2CCCO2)nc2ccccc2c1=O)NCc1ccccc1 (configuration not stated)	1	100	-4	2	/	/
NC(=O)CC(NC(=O)Cc1ccc(Br)cc1)c1ccc(N2CCC(Cc3ccccc3)CC2)c([N+](=O)[O-])c1 (configuration not stated)	1	98	2	36	/	/
C=CCN1C(=O)[C@@H](CC(=O)NCc2cccc3ccccc23)[C@]2(C(=O)OCC)CCCCC/C=C/12	/	/	3	/	/	/
C[C@H](O)[C@@H]1CN2CCc3ccc(-c4ccc5c(c4)OCO5)cc3[C@@H]2C[C@@H]1N(C)C(=O)c1cccc(Cl)c1	-2	/	8	/	/	/
CS(=O)(=O)c1ccc2nc(NC(=O)c3ccc(Cl)cc3)sc2c1	58*	100	3	1	51*	65*
CC(CCN1CCC(C(O)(c2ccccc2)c2ccccc2)CC1)Oc1cccc(C(F)(F)F)c1 (configuration not stated)	/	/	-1	/	/	/

High-throughput results from PubChem BioAssay.
